# Test results: PubChem BioAssay
# Values joined by “and” are separate entries in the source; they are usually repeats but may differ in a detail not shown here. Equal entries are not always repeated. Results filed as inconclusive are left out. For some assays here: Results with a measured potency or affinity are listed apart. Active and inactive are the calls of the source. Unless noted, the rule behind the calls is not given here.
# How the values were obtained:
# [1] = tested on: Aerobactin synthetase IucA (Klebsiella pneumoniae); assay: inhibition of K. pneumoniae IucA enzyme – biochemical, Tocris library, absorbance (AID 1345561); conditions: purified IucA enzyme assay, absorbance (OD) read-out; stronger effect = lower value;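 tested at 8 µM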;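 note: 100% = enzyme without compound and 0% = no enzyme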
# [2] = chitosan synthesis blockers in C. neoformans – flow cytometry, Cibacron Brilliant Red staining (AID 1347148); conditions: Cryptococcus neoformans chitosan, stronger effect = lower value; at 10 µM unless noted;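 note: compound exposure lasted three days at 37 degrees C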
# [3] = compounds altering viability of human ES cells (AID 493140); conditions: human embryonic stem cell survival screen; stronger effect = higher value;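 note: cells exposed to compounds for four days before counting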
# [4] = molecular target: ATP-dependent translocase ABCB1 (Homo sapiens) (UniProt P08183); assay: P-glycoprotein substrate transport blockade – cell-based (AID 377; in the data active = fluorescence slope change above about 50%); conditions: MDR1-expressing cells, fluorescent substrate accumulation slope; stronger effect = higher value; concentration not given here
# [5] = blockers of polyQ-driven CASP3 activation – cell-based (AID 1583); conditions: polyglutamine-induced caspase-3 activation, cell assay; stronger effect = higher value;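 tested at 10 µM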
# [6] = yeast 75Q aggregation reduction – 75Q-TubU reporter (AID 1593); conditions: Yeast 75Q polyglutamine aggregation reporter
# [7] = restoration of touch response, mutant HTT neurons – whole organism, C. elegans mechanosensory neurons, N-terminal huntingtin (AID 1599); conditions: C. elegans polyQ-huntingtin mechanosensory neurons, stronger effect = higher value
# [8] = blockers of cytochrome c efflux from mitochondria – biochemical, purified mitochondria (AID 1603); conditions: stronger effect = lower value;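 note: mouse liver mitochondria challenged with calcium chloride; signal normalized to the plate average as 100%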
# [9] = polyglutamine aggregate formation blockers (AID 1604); conditions: polyglutamine-induced protein aggregation inhibition assay; stronger effect = higher value; tested at 2.5 µM
# [10] = glutamate transport activators, MN-1 cells, MN-1 cell line (AID 1612); conditions: MN-1 motor neuron cells, stronger effect = higher value;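 note: tested at 1 µM final; 0% = mean of DMSO vehicle wells on each plate; positive means more glutamate uptake than control and negative means less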
# [11] = 75Q-TubH aggregate inhibition, S. cerevisiae, yeast (AID 1616); conditions: S. cerevisiae 75Q-TubH polyglutamine aggregation suppression; stronger effect = higher value
# [12] = antimalarial activity against Dd2 strain (AID 2302;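 active = growth inhibition above 50% at the single 2 µM test dose, taken to imply half-maximal potency below 2 µM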;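 note: 0% = DMSO untreated growth and 100% = chloroquine plus artemisinin killed control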); conditions: P. falciparum Dd2 in RBCs, LDH growth readout, 72 h; at 2 µM; stronger effect = higher value
# [13] = human hepatoma cell viability loss – ATP luminescence, cytotoxicity control for P. falciparum antimalarial project, primary screen (AID 2303;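 active = inhibition above 50%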;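 note: 0% = DMSO wells and 100% = digitonin-killed cells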); conditions: HepG2 viability, 24-48 h, at 10 µM, stronger effect = higher value
# [14] = molecular target: L-lactate dehydrogenase (Plasmodium falciparum (isolate CDC / Honduras)) (UniProt Q27743); assay: PfLDH activity inhibition – cell lysate, 3D7 strain, counter-screen for P. falciparum growth inhibition project (AID 2304);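 note: 0% = vehicle and 100% = reference inhibitor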; conditions: P. falciparum 3D7 crude extract, LDH APAD/NBT absorbance; at 2 µM; stronger effect = higher value
# [15] = inhibition of 3D7 malaria parasite growth – strain 3D7 (AID 2306);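 note: 0% = DMSO wells and 100% = chloroquine plus artemisinin control wells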; conditions: P. falciparum 3D7 erythrocytic growth, LDH absorbance, 72 h; at 2 µM; stronger effect = higher value
# [16] = GFP-Q80 aggregate reduction, neuronal-like cells, cell-based, NGF-treated PC12, GFPQ80 (AID 1614); conditions: PC12 NGF-treated GFP-polyQ80 inclusion reduction;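 note: lower means fewer inclusions and 0 means no inclusions at all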
# [17] = rescue of PC12 cells from polyQ htt toxicity – LDH release (AID 1610); conditions: PC12 mutant huntingtin toxicity, final LDH at 4 uM, stronger effect = lower value
# Chain of ATP-dependent translocase ABCB1 (Homo sapiens) (P08183 whole entry, looked up): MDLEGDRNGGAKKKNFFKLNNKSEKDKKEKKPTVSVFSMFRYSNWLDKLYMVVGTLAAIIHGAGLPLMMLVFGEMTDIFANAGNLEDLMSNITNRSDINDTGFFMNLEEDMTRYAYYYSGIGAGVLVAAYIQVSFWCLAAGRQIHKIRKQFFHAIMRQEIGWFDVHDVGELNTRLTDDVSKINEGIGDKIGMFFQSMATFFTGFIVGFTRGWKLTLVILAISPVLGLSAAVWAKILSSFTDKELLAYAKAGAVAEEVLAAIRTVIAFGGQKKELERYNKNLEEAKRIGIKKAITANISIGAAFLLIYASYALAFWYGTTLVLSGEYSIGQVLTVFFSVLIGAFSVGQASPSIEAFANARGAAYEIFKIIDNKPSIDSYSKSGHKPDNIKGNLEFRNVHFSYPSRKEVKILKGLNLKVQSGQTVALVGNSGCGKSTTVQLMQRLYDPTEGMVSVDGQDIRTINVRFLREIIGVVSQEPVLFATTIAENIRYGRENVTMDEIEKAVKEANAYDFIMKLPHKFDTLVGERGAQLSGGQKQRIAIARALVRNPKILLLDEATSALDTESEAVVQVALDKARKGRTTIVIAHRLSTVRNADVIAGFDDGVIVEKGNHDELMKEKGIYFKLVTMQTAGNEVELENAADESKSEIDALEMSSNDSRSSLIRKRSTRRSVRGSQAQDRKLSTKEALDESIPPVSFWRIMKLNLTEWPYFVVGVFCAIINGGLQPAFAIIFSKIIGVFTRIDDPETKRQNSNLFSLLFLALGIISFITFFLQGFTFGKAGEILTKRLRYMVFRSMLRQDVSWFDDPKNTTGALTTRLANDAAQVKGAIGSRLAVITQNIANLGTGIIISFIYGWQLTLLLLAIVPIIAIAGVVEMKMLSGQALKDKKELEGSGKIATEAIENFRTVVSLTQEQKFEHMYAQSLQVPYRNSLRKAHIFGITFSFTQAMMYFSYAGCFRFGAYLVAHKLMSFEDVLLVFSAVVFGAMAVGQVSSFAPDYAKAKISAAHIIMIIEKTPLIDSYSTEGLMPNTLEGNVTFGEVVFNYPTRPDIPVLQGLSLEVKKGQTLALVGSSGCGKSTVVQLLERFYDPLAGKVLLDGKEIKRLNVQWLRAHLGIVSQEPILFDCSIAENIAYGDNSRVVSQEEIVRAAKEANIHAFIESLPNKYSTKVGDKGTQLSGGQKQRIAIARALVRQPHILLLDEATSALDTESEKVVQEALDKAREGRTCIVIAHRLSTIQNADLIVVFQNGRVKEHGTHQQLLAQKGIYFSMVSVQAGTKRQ
# Chain of L-lactate dehydrogenase (Plasmodium falciparum (isolate CDC / Honduras)) (Q27743 whole entry, looked up): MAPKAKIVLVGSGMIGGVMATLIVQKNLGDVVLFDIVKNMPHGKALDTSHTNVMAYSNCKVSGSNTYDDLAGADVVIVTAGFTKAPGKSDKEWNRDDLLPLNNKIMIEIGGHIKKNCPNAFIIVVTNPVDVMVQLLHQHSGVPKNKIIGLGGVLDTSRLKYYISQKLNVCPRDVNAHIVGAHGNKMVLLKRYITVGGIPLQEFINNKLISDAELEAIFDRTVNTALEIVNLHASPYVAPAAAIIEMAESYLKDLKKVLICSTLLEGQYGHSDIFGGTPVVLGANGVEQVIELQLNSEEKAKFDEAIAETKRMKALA
smiles,measurement,setting,value
CC(C)NC[C@H](O)COc1cccc2ccccc12,remaining activity,[1],97% (inactive)
same,fold fluorescence,[2],1.64 [at 192.8 µM] (inactive)
Cc1cc2nc3c(=O)[nH]c(=O)nc-3n(CC(O)C(O)C(O)CO)c2cc1C (stereo not given),survival,[3],1.58 (inactive)
OC(c1cc(C(F)(F)F)nc2c(C(F)(F)F)cccc12)C1CCCCN1 (stereo not given),fluorescence slope change,[4],96.4% (active)
same,inhibition,[5],50.1%
same,score,[6],1.42
same,rescue above control,[7],0
same,cytochrome c release ratio,[8],2.44
same,inhibition of aggregation,[9],-19.6%
same,glutamate uptake change,[10],-3.13%
same,aggregation suppression score,[11],1.65
same,growth inhibition,[12],99% (active)
same,inhibition,[13],-3% (inactive)
same,inhibition,[14],-6% (inactive)
same,growth inhibition,[15],96% (active)
same,survival,[3],3.83 (inactive)
COc1ccc(C2Sc3ccccc3N(CCN(C)C)C(=O)C2OC(C)=O)cc1 (stereo not given),inhibition,[5],5.24%
same,score,[6],1.09
same,rescue above control,[7],-7.88
same,cytochrome c release ratio,[8],1.1
same,inhibition of aggregation,[9],45.9%
same,glutamate uptake change,[10],4.81%
same,inclusion score,[16],2
same,aggregation suppression score,[11],0.716
C=CC[C@@H]1/C=C(\C)C[C@H](C)C[C@H](OC)[C@H]2O[C@@](O)(C(=O)C(=O)N3CCCC[C@H]3C(=O)O[C@H](/C(C)=C/[C@@H]3CC[C@@H](O)[C@H](OC)C3)[C@H](C)[C@@H](O)CC1=O)[C@H](C)C[C@@H]2OC,inhibition,[5],-0.04%
same,score,[6],-0.08
same,rescue above control,[7],0
same,cytochrome c release ratio,[8],2.76
same,inhibition of aggregation,[9],0%
same,glutamate uptake change,[10],0%
same,aggregation suppression score,[11],0.207
CN[C@@H]1[C@H](O[C@H]2[C@H](O[C@@H]3[C@@H](O)[C@H](O)[C@@H](N=C(N)N)[C@H](O)[C@H]3N=C(N)N)O[C@@H](C)[C@]2(O)C=O)O[C@@H](CO)[C@H](O)[C@H]1O,fluorescence slope change,[4],2.1% (inactive)
same,survival,[3],20.6 (inactive)
C[C@@H]1CC2C3CCC4=CC(=O)C=C[C@]4(C)[C@@]3(F)[C@@H](O)C[C@]2(C)[C@@]1(O)C(=O)CO (stereo not given in full),inhibition,[5],-20.4%
same,score,[6],1.07
same,rescue above control,[7],-7.18
same,cytochrome c release ratio,[8],0.84
same,inhibition of aggregation,[9],31.7%
same,glutamate uptake change,[10],53.3%
same,inclusion score,[16],2
same,aggregation suppression score,[11],1.35
same,fold fluorescence,[2],10.5 [at 127.4 µM] (inactive)
CO[C@@]12[C@@H]3NC3CN1C1=C(C(=O)C(N)=C(C)C1=O)[C@@H]2COC(N)=O (stereo not given in full),inhibition,[5],-29.8%
same,score,[6],2
same,rescue above control,[7],0
same,cytochrome c release ratio,[8],1
same,inhibition of aggregation,[9],29.2%
same,normalised LDH release,[17],0.873
same,glutamate uptake change,[10],0.5%
same,aggregation suppression score,[11],1.38
same,fold fluorescence,[2],4.49 [at 149.6 µM] (inactive)
CC(C)Cc1ccc([C@H](C)C(=O)O)cc1,survival,[3],6.58 (inactive)
N[C@H]1CONC1=O,survival,[3],1.5 (inactive)
COc1cccc2c1C(=O)c1c(O)c3c(c(O)c1C2=O)C[C@@](O)(C(=O)CO)C[C@@H]3OC1C[C@H](N)[C@H](O)[C@H](C)O1 (stereo not given in full),fold fluorescence,[2],5.77 [at 92 µM] (inactive)
O=C(O)C1CCCNC1 (stereo not given),inhibition,[5],28%
same,score,[6],2.59
same,rescue above control,[7],-9.05
same,cytochrome c release ratio,[8],1.08
same,inhibition of aggregation,[9],41.5%
same,glutamate uptake change,[10],-1.16%
same,inclusion score,[16],2
same,aggregation suppression score,[11],1.59
CC(=O)c1ccc(S(=O)(=O)NC(=O)NC2CCCCC2)cc1,survival,[3],14 (inactive)
CC1(C)S[C@@H]2[C@H](NC(=O)COc3ccccc3)C(=O)N2[C@H]1C(=O)O,inhibition,[5],4.98%
same,score,[6],1.39
same,rescue above control,[7],1.16
same,cytochrome c release ratio,[8],0.65
same,inhibition of aggregation,[9],70.1%
same,glutamate uptake change,[10],-6.22%
same,inclusion score,[16],2
same,aggregation suppression score,[11],0.899
CCCCC[C@H](CC(=O)NO)C(=O)N[C@H](C(=O)N1CCC[C@H]1CO)C(C)C,inhibition,[5],-22.9%
same,score,[6],1.1
same,rescue above control,[7],7.47
same,cytochrome c release ratio,[8],0.78
same,inhibition of aggregation,[9],14.3%
same,normalised LDH release,[17],1.19
same,glutamate uptake change,[10],9.77%
same,inclusion score,[16],2
same,aggregation suppression score,[11],1.26
c1ccc(C2CN3CCSC3=N2)cc1 (stereo not given),fluorescence slope change,[4],29.7% (inactive)
same,survival,[3],5.17 (inactive) and 92.1 (inactive)
CN1CCN(C(c2ccccc2)c2ccc(Cl)cc2)CC1 (stereo not given),inhibition,[5],9.79%
same,score,[6],1.32
same,rescue above control,[7],0
same,cytochrome c release ratio,[8],1.15
same,inhibition of aggregation,[9],65.4%
same,glutamate uptake change,[10],11.5%
same,aggregation suppression score,[11],0.963
same,survival,[3],1.83 (inactive)
CCC(NC(C)C)C(O)c1ccc(O)c(O)c1 (stereo not given),fluorescence slope change,[4],50.8% (active)
same,survival,[3],6.67 (inactive)
O=C(O)c1ccccc1Nc1ccccc1,fold fluorescence,[2],3.75 [at 234.5 µM] (inactive)
COC1CC2CCC(C)C(O)(O2)C(=O)C(=O)N2CCCCC2C(=O)OC(C(C)CC2CCC(O)C(OC)C2)CC(=O)C(C)/C=C(\C)C(O)C(OC)C(=O)C(C)CC(C)/C=C/C=C/C=C/1C (stereo not given),fold fluorescence,[2],6.13 [at 54.7 µM] (inactive)
COc1cc(-c2ccc(N=Nc3ccc4c(S(=O)(=O)O)cc(S(=O)(=O)O)c(N)c4c3O)c(OC)c2)ccc1N=Nc1ccc2c(S(=O)(=O)O)cc(S(=O)(=O)O)c(N)c2c1O,survival,[3],5.92 (inactive)
